Screens (PubChem BioAssay)
FLuc modulator = inhibits or activates purified firefly luciferase, miR-21 counter-screen | purified FLuc, Km substrates, luminescence inhibition | Potency, µM (titrated, usually from 57.5 µM), most hits filed as inhibitors | 360,000 compounds, 6.9% hits; note: nearly all actives have a fitted effect of over 55% in size
Target sequence (P08659 whole entry, looked up): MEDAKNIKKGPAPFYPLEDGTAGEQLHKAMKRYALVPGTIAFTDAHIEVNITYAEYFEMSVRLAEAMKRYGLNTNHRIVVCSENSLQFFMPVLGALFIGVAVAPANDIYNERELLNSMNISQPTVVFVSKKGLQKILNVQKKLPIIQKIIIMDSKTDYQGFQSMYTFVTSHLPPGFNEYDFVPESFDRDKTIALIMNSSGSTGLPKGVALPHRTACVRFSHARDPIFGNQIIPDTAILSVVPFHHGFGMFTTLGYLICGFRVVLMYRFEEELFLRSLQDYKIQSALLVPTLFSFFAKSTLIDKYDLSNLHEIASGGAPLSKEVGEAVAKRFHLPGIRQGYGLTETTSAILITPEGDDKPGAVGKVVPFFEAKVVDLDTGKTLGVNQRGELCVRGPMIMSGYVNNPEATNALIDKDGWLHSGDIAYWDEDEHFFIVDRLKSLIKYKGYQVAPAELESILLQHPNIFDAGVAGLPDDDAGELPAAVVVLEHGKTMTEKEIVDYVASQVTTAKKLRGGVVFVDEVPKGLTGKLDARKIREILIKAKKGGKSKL
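Purified P. pyralis luciferase (10nM final) with 10uM D-luciferin and 10uM ATP (Km levels) in 50mM Tris acetate pH 7.5, 10mM Mg acetate, 0.01% Tween-20, 0.05% BSA; qHTS 6-point titration, ~60 µM downward; luminescence read.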
Rab9 promoter act = Rab9 promoter activation; 320,000 compounds, 2.8% hits; AID 485297; Potency, µM (doses to about 9.22 µM), usual class: activators; Huh7 Rab9 promoter-luciferase reporter, luminescence, 24 h; note: nearly all actives have a fitted effect of over 60% in size
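Luciferase signal after 10 min detection reagent at ambient indicates Rab9 promoter upregulation; stably transfected Huh7 cells were treated 24 h with compound in DMSO at 37 °C, 5% CO2.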
NPC1 prom act = NPC1 promoter activation; 320,000 compounds, 2.4% hits; AID 485313; Potency, µM (series often up to 9.22 µM), hits mostly activators; Huh7 NPC1 promoter luciferase reporter, 24 h; note: nearly all actives have a fitted effect of over 60% in size
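In 1536-well qHTS, Huh7 cells harboring an NPC1 promoter–luciferase construct received compound for 24 h; activation was quantified by luminescence following luciferase reagent addition.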
SMN2 splice enh = increases expression of the SMN2 splice variant | Potency, µM (series often up to 46.1 µM), most hits filed as activators | HEK293 SMN2-luciferase splicing reporter, luminescence, 30-36 h | AID 1458 | 210,000 compounds, 2.8% hits; note: nearly all actives have a fitted effect of over 55% in size
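qHTS luciferase splicing reporter: luminescence rises when SMN2 exon 7 is included in transfected HEK293 cells. Compound exposure lasted 30-36 h at 37C, with 4.5 mM final sodium butyrate as control, followed by a ONE-Glo read.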
Luc counter = counter-screen: inhibitors of Kinase-Glo firefly luciferase; Q27757; Kinase-Glo luciferase, ATP luminescence, 8 min; Potency, µM (doses to about 38.3 µM), most hits filed as inhibitors; 200,000 compounds, 0.28% hits; AID 1379; note: nearly all actives have a fitted effect of over 60% in size
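Compounds were added to a substrate mix at pH 7.2 (50 mM imidazole, 10 uM ATP, within the enzyme's linear range), followed by Kinase-Glo detection reagent; luminescence was measured after 8 minutes at ambient temperature.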
ELG1 genotox = genotoxicity induction in ELG1-luciferase HEK293T cells; HEK293T ELG1-luciferase reporter, luminescence, 16 h; Potency, µM (titrated, usually from 46 µM), most hits filed as activators; 330,000 compounds, 1.3% hits; AID 504466; note: nearly all actives have a fitted effect of over 60% in size
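Genotoxic stress is detected as increased luminescence from luciferase-tagged ELG1 in HEK293T cells, measured with ONE-Glo after a 16 hr treatment at 37 °C.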
Hits are given with their value; [ ] = another dose, or the depositor's remark. Rows were chosen to be rich in hits. Some 7.4% of all compounds tested hit in one or more screens of this group. Calls come from the whole dose curve; as a rule, active = well fitted curve in the direction sought with a large enough effect; inconclusive = small, poorly fitted or top-dose-only effect, or another doubt; inactive = no such curve, though single readings can be large; an effect the other way counts as inactive or inconclusive.

Screening Cc1oc(-c2ccc(-c3ccccc3)cc2)nc1CN(C)C1CCOC1 (stereo not given) returned FLuc modulator 9.5µM, Rab9 promoter act inconclusive, NPC1 prom act inconclusive, Luc counter inactive and ELG1 genotox inconclusive.
`Cc1nc(C)c(-c2csc(Nc3cccc(O)c3)n2)s1` gave FLuc modulator 11µM, Rab9 promoter act inconclusive, NPC1 prom act inconclusive, Luc counter inactive and ELG1 genotox inconclusive.
Screening COc1cc(OC)c(NC(=O)N2CCC(CN3CCCC3)CC2)cc1Cl returned FLuc modulator inactive.
CC(C)CNC(=O)C(=O)N/N=C/c1cccs1 was read as FLuc modulator inconclusive, Rab9 promoter act inconclusive, NPC1 prom act inconclusive, SMN2 splice enh inactive, Luc counter inactive and ELG1 genotox inconclusive.
`COc1ccc(NC(=O)c2cccc(OC(F)F)c2)cc1Cl` gave FLuc modulator 11µM, Rab9 promoter act 2.2µM, NPC1 prom act 3.5µM, SMN2 splice enh inconclusive, Luc counter inactive and ELG1 genotox 5.8µM.
For COc1ccc(CCNC(=O)c2cc(-c3ccccc3)nc3ccccc23)cc1OC the results were FLuc modulator inconclusive and SMN2 splice enh inactive.
For COc1ccccc1NC(=O)Nc1cc(F)ccc1F the results were FLuc modulator 24µM, Rab9 promoter act inactive, NPC1 prom act inactive, SMN2 splice enh inactive, Luc counter inactive and ELG1 genotox inactive.
For Cc1ccc(NC(=O)Cn2c(=O)n(CCC(=O)N3CCc4ccccc4C3)c(=O)c3ccccc32)cc1 the results were FLuc modulator inactive and SMN2 splice enh inactive.
Screening COc1cccc(/C=N/Nc2cc(Cl)nc(C)n2)c1O returned FLuc modulator 3µM, Rab9 promoter act inactive, NPC1 prom act inconclusive, Luc counter inactive and ELG1 genotox inactive.
CCCCc1nc2cc(C(=O)NC(C)c3cnn(C)c3)ccc2o1 (stereo not given) was read as FLuc modulator inconclusive, Rab9 promoter act 3.98µM, NPC1 prom act inconclusive and ELG1 genotox inconclusive.
For NCCC1([N+](=O)[O-])CCNCC1 the results were SMN2 splice enh inactive[9.22 µM] and Luc counter inactive[7.66 µM].
CCN(CC)C(=O)c1cccc(-c2ccc(OC)cc2)c1 was read as FLuc modulator inconclusive, Rab9 promoter act inactive, NPC1 prom act inactive, SMN2 splice enh inactive, Luc counter inactive and ELG1 genotox inconclusive.
Screening CCOC(=O)c1ccc(NC(=O)CCCn2nc(C)c3sc4ccccc4c3c2=O)cc1 returned FLuc modulator inactive.
Cc1ccc(NC(=O)C(=O)NN=C2CCCC2)cc1C was read as FLuc modulator 13µM, Rab9 promoter act inconclusive, NPC1 prom act inactive, Luc counter inactive and ELG1 genotox inactive.
For CCN(C(=O)CSc1nc2ccccc2n1CC(=O)N1CCCC(C)C1)c1ccccc1 (stereo not given) the results were FLuc modulator inactive.
Screening CC1(C)CC(=O)C(C=Nc2ccc3c(c2)OCO3)=C(O)C1 returned FLuc modulator 15µM, Rab9 promoter act inactive, NPC1 prom act inactive, SMN2 splice enh inconclusive, Luc counter inactive and ELG1 genotox inconclusive.
`COc1ccc(-c2cc(=O)c3c(O)cc(O)c(-c4cc(-c5cc(=O)c6c(O)cc(O)cc6o5)ccc4OC)c3o2)cc1` gave SMN2 splice enh inactive and Luc counter inactive.
O=C(O)Cc1sc(-c2ccc(Cl)cc2)nc1-c1ccccc1 was read as FLuc modulator 17µM, Rab9 promoter act inactive, NPC1 prom act inactive, SMN2 splice enh inactive, Luc counter inactive and ELG1 genotox inactive.
For CC(=O)Oc1cc(OC(C)=O)c2c(=O)cc(-c3ccc(OC(C)=O)c(OC(C)=O)c3)oc2c1 the results were Luc counter inactive.
`CCOC(=O)Cc1nc2ccccc2[nH]1` gave FLuc modulator inactive, Rab9 promoter act inactive, NPC1 prom act inactive, SMN2 splice enh inactive, Luc counter inactive and ELG1 genotox inactive.
Screening CCOc1ccc(-n2c(SCC(=O)Nc3ccc(CC)cc3)nc3c(oc4ccccc43)c2=O)cc1 returned FLuc modulator inactive and SMN2 splice enh inactive.
`COc1ccc(Nc2nc3cc(Cl)c(Cl)cc3n3cnnc23)cc1Cl` gave FLuc modulator inactive and SMN2 splice enh inactive.
COc1cccc(-n2cc(C(=O)Nc3cc(OC)c(OC)c(OC)c3)c3ccccc3c2=O)c1 was read as FLuc modulator inactive.
Screening Cc1[nH]n(-c2ccccc2)c(=O)c1N=Nc1cccc([N+](=O)[O-])c1 returned FLuc modulator 13µM, Rab9 promoter act inactive, NPC1 prom act inactive and ELG1 genotox inactive.
Screening Cc1cc(C)cc(NC(=O)C(=O)NCC(c2cccnc2)N2CCc3ccccc32)c1 (stereo not given) returned FLuc modulator inactive.
For COc1cccc(C(=O)Nc2ccccc2)c1 the results were FLuc modulator 24µM, Rab9 promoter act inconclusive, NPC1 prom act inconclusive, SMN2 splice enh inconclusive, Luc counter inactive and ELG1 genotox inconclusive.
For COc1ccc(C(c2c(O)ccc3ccccc23)N2CCOCC2)c(OC)c1 (stereo not given) the results were FLuc modulator 12µM, Rab9 promoter act inactive, NPC1 prom act inactive, SMN2 splice enh inconclusive, Luc counter inactive and ELG1 genotox inconclusive.
`COc1ccc(-c2cccc(C(=O)NCC(=O)O)c2)cc1` gave FLuc modulator 13µM, Rab9 promoter act inactive, NPC1 prom act inactive, SMN2 splice enh inconclusive, Luc counter inactive and ELG1 genotox inconclusive.
For COc1ccc(C(=O)NCCNC(=O)c2ccccn2)cc1 the results were FLuc modulator inactive, Rab9 promoter act inactive, NPC1 prom act inactive and ELG1 genotox inactive.
`CCCCc1ccc(-c2nc(N)n[nH]2)cc1` gave FLuc modulator 6µM, Rab9 promoter act 1.6µM, NPC1 prom act 3.2µM, SMN2 splice enh 6.3µM, Luc counter inactive and ELG1 genotox inconclusive.
Screening COC(=O)c1cc(C)sc1NC(=O)CN1CCN(C(=O)C2CCCO2)CC1 (stereo not given) returned FLuc modulator 0.85µM, Rab9 promoter act inactive, NPC1 prom act inactive and ELG1 genotox inactive.
Screening O=C(CCCN1C(=O)/C(=C/c2ccccc2Cl)SC1=S)NNC(=O)c1cccnc1 returned FLuc modulator 13µM, Rab9 promoter act inactive, NPC1 prom act inactive and ELG1 genotox inactive.
Screening Cc1oc(-c2ccc(-c3ccccc3)cc2)nc1CN(CCO)C(C)C returned FLuc modulator 11µM, Rab9 promoter act inconclusive, NPC1 prom act inconclusive and ELG1 genotox inconclusive.
For Clc1cccc(/C=N/N2CCN(Cc3ccccc3)CC2)c1 the results were FLuc modulator 16.9µM, Rab9 promoter act inconclusive, NPC1 prom act inconclusive and ELG1 genotox inconclusive.
